Test results reported in PubChem BioAssay AID1159580 (chemical genetic matrix, 2015).
About 2,000 (36%) of roughly 5,500 compounds were called active. About 18% were inconclusive and are not listed. Rule as the data show it: active = normalized growth mostly below about 0.91 (no sharp cut-off); inconclusive = no clear call, values can overlap the other calls; inactive = mostly above about 0.92. The list shows a part of the results.

Assay: chemical genetic growth profiling, strain panel (AID 1159580);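 also: tested at 20 µM; growth read once vehicle control cultures reached saturation at 30 °C; 1 = growth at the plate median or of vehicle wells; lower values mean less growth of the strain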
Conditions: S. cerevisiae deletion strains, growth OD

Measured: normalized growth

COc1ccc2oc3ccccc3c(=O)c2c1
active: locus YAL026C, strain drs2, active compounds read low 0.884 | locus YAL030W, strain snc1, active compounds read low 0.926 | locus YBL061C, strain skt5, active compounds read low 0.896 | locus YBR009C, strain hhf1, active compounds read low 0.712 | locus YBR021W, strain FUR4, active compounds read low 1.22 [resistant] | locus YBR023C, strain chs3, active compounds read low 0.874 | locus YBR171W, strain sec66, active compounds read low 0.886 | locus YBR229C, strain ROT2, active compounds read low 0.885 | locus YBR231C, strain swc5, active compounds read low 0.76 | locus YBR279W, strain paf1, active compounds read low 0.883 | locus YCL011C, strain gbp2, active compounds read low 0.899 | locus YCL016C, strain dcc1, active compounds read low 0.842 | locus YCL029C, strain bik1, active compounds read low 0.884 | locus YCL061C, strain MRC1, active compounds read low 0.9 | locus YCL069W, strain vba3, active compounds read low 0.922 | locus YDL074C, strain BRE1, active compounds read low 0.762 | locus YDL101C, strain DUN1, active compounds read low 0.76 | locus YDL134C, strain PPH21, active compounds read low 0.791 | locus YDL185W, strain tfp1, active compounds read low 0.809 | locus YDL192W, strain arf1, active compounds read low 0.814 | locus YDR101C, strain arx1, active compounds read low 0.88 | locus YDR137W, strain rgp1, active compounds read low 0.556 | locus YDR150W, strain NUM1, active compounds read low 0.904 | locus YDR162C, strain NBP2, active compounds read low 0.437 | locus YDR195W, strain ref2 1.28 [resistant] | locus YDR318W, strain mcm21, active compounds read low 0.862 | locus YDR334W, strain swr1, active compounds read low 0.852 | locus YDR335W, strain msn5, active compounds read low 0.874 | locus YDR388W, active compounds read low 0.901 | locus YDR392W, strain spt3, active compounds read low 0.35 | locus YDR502C, strain sam2, active compounds read low 0.848 | locus YEL003W, strain gim4, active compounds read low 0.819 | locus YEL061C, strain CIN8 (second series), active compounds read low 0.676 | locus YEL061C, strain CIN8, active compounds read low 0.718 | locus YER016W, strain bim1, active compounds read low 0.903 | locus YER110C, active compounds read low 0.837 | locus YER111C, strain swi4, active compounds read low 0.87 | locus YER155C, strain BEM2 (second series), active compounds read low 0.249 | locus YGL078C, strain dbp3, active compounds read low 0.9 | locus YGL086W, strain mad1, active compounds read low 0.836 | locus YGL167C, strain pmr1, active compounds read low 0.902 | locus YGL173C, strain kem1, active compounds read low 0.882 | locus YGL240W, strain doc1, active compounds read low 0.785 | locus YGL248W, strain PDE1, active compounds read low 0.836 | locus YGL253W, strain hxk2, active compounds read low 0.74 | locus YGR135W, strain pre9, active compounds read low 0.811 | locus YHR013C, strain ard1, active compounds read low 0.631 | locus YHR030C, strain SLT2, active compounds read low 0.656 | locus YHR079C, strain IRE1 (second series), active compounds read low 0.902 | locus YHR094C, strain hxt1, active compounds read low 0.912 | locus YHR129C, strain ARP1, active compounds read low 0.897 | locus YHR142W, strain chs7, active compounds read low 0.688 | locus YHR200W, strain rpn10, active compounds read low 0.862 | locus YIL066C, strain RNR3, active compounds read low 0.761 | locus YIL125W, strain kgd1, active compounds read low 0.9 | locus YIR030C, strain dcg1, active compounds read low 0.91 | locus YJL095W, strain BCK1 (second series), active compounds read low 0.65 | locus YJL095W, strain BCK1, active compounds read low 0.428 | locus YJL134W, strain LCB3, active compounds read low 0.913 | locus YJL164C, strain tpk1, active compounds read low 0.844 | locus YJL166W, strain qcr8, active compounds read low 0.756 | locus YJL168C, strain set2, active compounds read low 0.903 | locus YJL187C, strain SWE1 (second series), active compounds read low 0.828
inactive: locus YAL021C, strain ccr4, active compounds read low 0.948 | locus YCR088W, strain abp1, active compounds read low 0.956 | locus YDL005C, strain med2, active compounds read low 0.978 | locus YDL035C, strain GPR1, active compounds read low 0.861 | locus YDL040C, strain nat1, active compounds read low 0.935 | locus YDR001C, strain nth1, active compounds read low 0.944 | locus YDR069C, strain doa4, active compounds read low 0.918 | locus YDR159W, strain sac3, active compounds read low 0.901 | locus YDR297W, strain sur2, active compounds read low 0.935 | locus YEL037C, strain rad23, active compounds read low 0.925 | locus YER015W, strain faa2, active compounds read low 0.931 | locus YER155C, strain BEM2, active compounds read low 0.997 | locus YER167W, strain BCK2, active compounds read low 0.918 | locus YFR010W, strain ubp6, active compounds read low 0.904 | locus YGL227W, strain vid30, active compounds read low 0.94 | locus YGR252W, strain gcn5, active compounds read low 0.799 | locus YHR027C, strain rpn1, active compounds read low 0.939 | locus YIL073C, strain SPO22, active compounds read low 0.736 | locus YJL092W, strain hpr5, active compounds read low 0.944 | locus YJL115W, strain asf1, active compounds read low 0.948 | locus YJL129C, strain trk1, active compounds read low 0.921 | locus YJL154C, strain vps35, active compounds read low 0.947
